# Reference: PubChem BioAssay (NCATS)
# Results filed as inconclusive are left out. A number with no mark means an inactive call. Calls of active or inactive are those of the source. Calls follow the shape of the dose curve; as a rule, active = well fitted cell-killing curve with a large enough effect; inconclusive = small, poorly fitted or top-dose-only effect, or effect the other way; inactive = flat fitted curve, though single readings scatter.
# System: CAOV3
# Assay: Primary qHTS to identify gynecologic anti-cancer compounds using libraries of approved drugs and bioactive compounds (AID 1345084); also: nearly all actives have a fitted effect of over 55% in size
# Settings: Gynecologic cancer cell panel viability, ATPlite luminescence, 48 h; series mostly up to 57.5 µM; activity change, negative = cytotoxicity: at the top concentration
# Excerpt: National Center for Advancing Translational Sciences [NCATS] Assay Overview: Chemotherapeutic drug responses vary from cancer to cancer and from patient to patient. These variations could be caused by a number of factors including patient genomic background, tumor mutations, tumor heterogeneity, and aspects of drug treatment. Chemotherapeutic drug resistance is also a common issue and can lead to ineffective treatment and patient death. Here we have profiled the cell killing effects of thousands of compounds to characterize the responses in three gynecological cancers, identify cancer-selective compounds, and understand the diversity of responses to these compounds from pan-cancer suppressors to single cell line selective compounds. In this assay, we screened a 7,914 compound drug library that included approved drug and bioactive compounds in six ovarian, three cervical, and […] placental cancer cell lines using the ATPlite assay for cell viability. […] The cervical cancer cell lines included HeLa, Ca Ski, and C-33 A. The placental cancer cell lines included JEG-3. HEK 293T cells were used as the control cell line to determine the selectivity index. ATPlite is a luminescence based assay reliant on the conversion of a luciferase substrate to light in the presence of ATP. As a cytotoxic compound will suppress growth and decrease the number of cells, the concentration of ATP will decrease, and less light signal will be detected in the well.
# Assay Protocol Summary: 1,000 cells in 4 uL of media were dispensed into white, solid bottom 1536-well plates using a Multidrop Combi (Thermo Scientific). The Assay plates were incubated for 16 hours at 37 C with 5% CO2 in assay plates, followed by the addition of 23 nL of DMSO or drug dissolved in DMSO. Each compound was assayed in five concentrations (0.092, 0.46, 2.3, 11.5, and 57.5 uM), using the automated Wako 1536 Pin Tool workstation and incubated at 37 C with 5% CO2 48 hours. 4 uL of ATPlite, the ATP monitoring reagent, was then added to the each well of the assay plates using the Multidrop Combi reagent dispenser followed by incubation for 15 minutes at room temperature. The resulting luminescence was measured using the ViewLux plate reader.
# % is scaled to controls: 0 for no effect and ±100 for the full control effect.
SMILES,"activity change, negative = cytotoxicity",Potency
C[C@@H]1CN(Cc2ccc(F)cc2)[C@@H](C)CN1C(=O)c1cc2c(C(=O)C(=O)N(C)C)cn(C)c2cc1Cl,3.08%,
Cn1cnc([N+](=O)[O-])c1Sc1ncnc2nc[nH]c12,,inactive
CCc1cc(Nc2nccc(-c3c(-c4ccc(OC)c(C(=O)Nc5c(F)cccc5F)c4)nc4ccccn34)n2)c(OC)cc1N1CCC(N2CCN(S(C)(=O)=O)CC2)CC1,1.71%,
O=C(O)COCCN1CCN(C(c2ccccc2)c2ccc(Cl)cc2)CC1 (stereo not given),-2.25%,
c1ccc([C@H]2CN3CCSC3=N2)cc1,-9.77%,
N#CC[C@H](C1CCCC1)n1cc(-c2ncnc3[nH]ccc23)cn1,1.02%,
Clc1ccc(Nc2nnc(Cc3ccncc3)c3ccccc23)cc1,,inactive
NCCCC(N)(C(=O)O)C(F)F (stereo not given),9.83%,
CC1(C)Cc2c(-c3ccccc3)c(-c3ccc(Cl)cc3)c(CC(=O)O)n2C1,-13.6%,
Cc1cn[nH]c1,0%,
CCC(C)(C)C(=O)O[C@H]1C[C@@H](C)C=C2C=C[C@H](C)[C@H](CC[C@@H]3C[C@@H](O)CC(=O)O3)[C@H]21,-21.7%,
O=C(Nc1cccnc1)N1CCC(Cc2cccc(Oc3ccc(C(F)(F)F)cn3)c2)CC1,-4.95%,
CCOC(=O)C1=C[C@]2(CC)CCCN3CCc4c(n1c1ccccc41)[C@@H]32,-5.46%,
O=C1CCC(N2C(=O)c3ccccc3C2=O)C(=O)N1 (stereo not given),4.05%,
COc1c(Cl)cc2c([nH]c3cnccc32)c1NC(=O)c1cccnc1C,-0.0741%,
CCCC(CCC)C(=O)O,-3.23%,
NS(=O)(=O)c1cc2c(cc1Cl)NC=NS2(=O)=O,14.5%,
Cc1[nH]c(=O)c(C#N)cc1-c1ccc2nccn2c1,8.75%,
COc1ccc2nc(S(=O)Cc3ncc(C)c(OC)c3C)[nH]c2c1 (stereo not given),-9.51%,
CCc1cncnc1N1CCN(Cc2nc3ccc(C(F)(F)F)cc3[nH]2)CC1,-0.407%,

SMILES,"activity change, negative = cytotoxicity",Potency
Clc1cccc(Cl)c1NC1=NCCN1,17.9%,
CN(C(=O)c1ccc(F)cc1C(F)(F)F)C1CCN(c2nnc(-c3ccnn3C)c3ccccc23)CC1,3.9%,
COc1ccccc1[C@H](c1cccc2ccccc12)[C@@](C)(C#N)C(=O)N1CCC(c2cccc(C(F)(F)F)c2)CC1,-1.35%,
COc1nc(-c2ccc3c(c2)OCO3)n(-c2ccc(NC(=O)CSc3ccccc3)cc2)n1,5.3%,
N[C@@H]1CONC1=O,9.18%,
CS(=O)(=O)c1ccc(C(=O)Nc2ccc(Cl)c(-c3ccccn3)c2)c(Cl)c1,-16%,
CC(C)(N)C(=O)N[C@H](COCc1ccccc1)C(=O)N1CCC2(CC1)CN(S(C)(=O)=O)c1ccccc12,-0.828%,
CCCS(=O)(=O)Nc1ccc(F)c(C(=O)c2c[nH]c3ncc(Cl)cc23)c1F,7.81%,
O=C(c1cc(Cc2n[nH]c(=O)c3ccccc23)ccc1F)N1CCN(C(=O)C2CC2)CC1,-6.7%,
NNCCc1ccccc1,-12.3%,
Cc1cnc(NC(=O)C2=C(O)c3ccccc3S(=O)(=O)N2C)s1,-4.01%,
Cc1ccnc(NS(=O)(=O)c2ccc(NC(=O)Nc3ccc(S(=O)(=O)Nc4nccc(C)n4)cc3)cc2)n1,12.8%,
CN(C)c1ccc(Nc2nc(N)n(C(=O)c3c(F)cccc3F)n2)cc1,-1.4%,
O=NN(CCCl)C(=O)NCCCl,-9.14%,
CS(=O)(=O)c1cccc(CNc2nc(Nc3ccc4c(c3)CCC(=O)N4)ncc2C(F)(F)F)c1,-22.7%,
Cc1c(C)c2c(c(C)c1O)CCC(C)(COc1ccc(CC3SC(=O)NC3=O)cc1)O2 (stereo not given),24%,
CC[C@H](Nc1ncnc2nc[nH]c12)c1nc2cccc(F)c2c(=O)n1-c1ccccc1,-6.79% [at 11.6 µM],
CCCc1nc2c(C)cc(-c3nc4ccccc4n3C)cc2n1Cc1ccc(-c2ccccc2C(=O)O)cc1,0.377%,
Nc1nc2c(ncn2COCCO)c(=O)[nH]1,6.12%,
CCc1ccc(CCOc2ccc(CC3SC(=O)NC3=O)cc2)nc1 (stereo not given),-4.3%,
